Results on 29 compounds are retold here after PubChem BioAssay AID588855 (National Center for Advancing Translational Sciences (NCATS), 2011).

About 5,000 (1.2%) of roughly 410,000 compounds were called active. Another 13% or so got no clear call; they are omitted. The entries come from a sample that favours actives as a whole. A number with no mark means an inactive call. Calls come from the whole dose curve; as a rule, active = well fitted inhibition curve with a large enough effect; inconclusive = small, poorly fitted or top-dose-only effect; inactive = no such curve, though single readings can be large or run the other way.
% is set by controls: 0 for no effect and ±100 for the full control effect; potency is the fitted concentration of half-maximal effect.

The nature of the test: qHTS for Inhibitors of TGF-b. Note: nearly all actives have a fitted effect of over 65% in size. Particulars: HepG2 CAGA-GFP TGF-b/SMAD3 reporter, GFP fluorescence, 18 h, TGF-beta stimulated, 500 pg/mL final; series mostly up to 46.1 µM; activity, negative = inhibition: at the top concentration. The method in brief: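 HEPG2 CAGA-GFP reporter cells (1000/well, DMEM with 1% FBS) received compounds, then recombinant TGF-beta at 500 pg/mL final for 18 hours at 37 degrees C. Per-cell GFP summed per well was normalised to unstimulated and stimulated DMSO controls before curve fitting.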
Background: In qHTS, concentration-response curves come from the screen itself.
With `COc1ccc(-c2cn3nc(N4CCC(C(=O)Nc5cccc(C)c5C)CC4)sc3n2)cc1`, the “activity, negative = inhibition” value was 0%.

As to `CN(c1ccccc1)S(=O)(=O)c1cc(C(=O)N2CCN(c3ncccn3)CC2)ccc1Cl`, the “activity, negative = inhibition” value was -18.2%.

On to `CN(C)C(=O)c1cccc(-c2cnc3c(NC=O)cc(-c4ccc(C(=O)N5CCOCC5)cc4)cn23)c1`, for which the “activity, negative = inhibition” value was -1.01%.

As for `Cc1ccc(C)c(S(=O)(=O)N2CCN(C(=O)Nc3ccccc3)CC2)c1`, the “activity, negative = inhibition” value was -17.8%.

`COc1ccc(NS(=O)(=O)c2ccc(N3CCOCC3)c(NC(=O)/C=C/C(=O)O)c2)cc1`: the “activity, negative = inhibition” value was 5.91%.

Turning to `Cc1ccc(Cl)cc1NC(=O)NC1COc2ccccc2C1` (centres undefined), the “activity, negative = inhibition” value is 64.3%.

For the compound `CCn1cc(C(=O)N2CCN(c3cc(Cl)ccc3C)CC2)c(=O)c2cc(S(=O)(=O)N3CCCC3)ccc21`, the “activity, negative = inhibition” value is -8.29%.

Take `FC(F)(F)c1cccc(N/N=C/c2ccccc2)c1`: the Potency was 11.2 µM (active).

`O=C(CCC(=O)N1CCN(S(=O)(=O)c2ccc(Cl)cc2)CC1)NCc1cccc(C(F)(F)F)c1`: the Potency was 7.08 µM (active).

As to `Cn1c(=O)n(C)c2cc(S(=O)(=O)N3CCCc4ccccc43)ccc21`, the Potency is 12.6 µM (active).

As for `CCOC(=O)c1ccc(NC(=O)c2c(NCc3cccs3)sc3c2CCCC3)cc1`, the “activity, negative = inhibition” value is -35.9%.

Take `Cc1nn(CC(=O)NCCc2ccccc2)c(=O)c2c1sc1ccccc12`: the “activity, negative = inhibition” value was -17.8%.

`Cc1cccc(N2CCN(C(=O)Cn3ncc4c5ccccc5n(C)c4c3=O)CC2C)c1` (centres undefined): the “activity, negative = inhibition” value was 13.2%.

Consider `Cc1cccc([C@@H]2[C@@H]3C(=O)N(Cc4ccccc4)C(=O)[C@@H]3[C@]3(C)C(=O)N(c4ccc(Br)cc4)C(=O)N23)c1`, for which the “activity, negative = inhibition” value was -6.57%.

In the case of `COc1cc(OC)c(NC(=O)c2c3c(nn2C)-c2ccccc2SC3)cc1Cl`, the “activity, negative = inhibition” value is -32.2%.

`Cc1nc2c(OCC(=O)C(C)(C)C)cccn2c1N(C)Cc1cccs1`: the “activity, negative = inhibition” value is -8.85%.

For the compound `Cc1ccc(Nc2nc(CSc3nnc(-c4ccncc4)n3-c3ccccc3C)cs2)cc1`, the Potency was 11.2 µM (active).

In the case of `CC(C)(CCl)C(=O)Nc1ccc(Sc2ccc(F)cc2)cc1`, the “activity, negative = inhibition” value was 0%.

Consider `Cc1ccc(S(=O)(=O)N2CCN(CC(=O)N/N=C/c3ccc(Br)s3)CC2)cc1`, for which the “activity, negative = inhibition” value is 0%.

As for `Cc1ccc(S(=O)(=O)N2[C@@H](c3cccc(Cl)c3)C(C(=O)O)=CC[C@H]2c2ccc(Cl)c(Cl)c2)cc1`, the Potency is 15.8 µM (active).

Regarding `CCNS(=O)(=O)c1ccc(NC(=O)CSc2nc(-c3ccco3)cc(C(F)(F)F)n2)cc1`, the “activity, negative = inhibition” value was 0%.

Take `Cc1cccc(N2CCN(C(=O)c3cnc(N4CCCC4)nc3C)CC2)c1C`: the “activity, negative = inhibition” value is -29.2%.

`CCOC(=O)c1c(SCC(=O)Nc2cccc(C)c2C)nc(=O)[nH]c1C`: the “activity, negative = inhibition” value was 14.4%.

With `COCCNC(=O)c1ccc2c(c1)N=C(C)c1cc(C)ccc1S2`, the Potency is 2 µM (active).

As for `CCC1=Nc2cc(C(=O)NCCCN3CCOCC3)ccc2Sc2ccc(Br)cc21`, the “activity, negative = inhibition” value was -10.2%.

With `Cc1ccccc1C(=O)Nc1nnc(S(=O)(=O)N(C)c2ccc(Cl)cc2)s1`, the Potency was 8.91 µM (active).

As to `Cc1cc(C)n(C(=O)CCNC(=O)c2ccccc2Cl)n1`, the “activity, negative = inhibition” value was -15%.

On to `CC(=O)Nc1cnc(-c2ccc(O)cc2C)cn1`, for which the “activity, negative = inhibition” value is 22.5%.

For the compound `Cc1ccc(S(=O)(=O)c2c(Nc3cccc(Cl)c3)sc(C(=O)c3ccc4c(c3)OCO4)c2N)cc1`, the “activity, negative = inhibition” value was 0.384%.
